# According to publication PMC7862700, “An all-to-all approach to the identification of sequence-specific readers for epigenetic DNA modifications on cytosine”:
# What was measured:
# Test in all cases: DAPPL (digital affinity profiling via proximity ligation, sequencing); 10 mM Tris-HCl pH 7.5, 50 mM NaCl, 1 mM DTT, 4% glycerol, room temperature, 30 min; GST-TFs on glutathione beads, 16-mer random dsDNA library, 0.1% formaldehyde crosslink after washing; high values mean tight binding
# FLI1 = biological target: T1, FLI1 (Homo sapiens, UniProt Q01543 1-452); conditions: protein: recombinant; tags: N-terminal GST; dsDNA, one strand shown
# T1 sequence: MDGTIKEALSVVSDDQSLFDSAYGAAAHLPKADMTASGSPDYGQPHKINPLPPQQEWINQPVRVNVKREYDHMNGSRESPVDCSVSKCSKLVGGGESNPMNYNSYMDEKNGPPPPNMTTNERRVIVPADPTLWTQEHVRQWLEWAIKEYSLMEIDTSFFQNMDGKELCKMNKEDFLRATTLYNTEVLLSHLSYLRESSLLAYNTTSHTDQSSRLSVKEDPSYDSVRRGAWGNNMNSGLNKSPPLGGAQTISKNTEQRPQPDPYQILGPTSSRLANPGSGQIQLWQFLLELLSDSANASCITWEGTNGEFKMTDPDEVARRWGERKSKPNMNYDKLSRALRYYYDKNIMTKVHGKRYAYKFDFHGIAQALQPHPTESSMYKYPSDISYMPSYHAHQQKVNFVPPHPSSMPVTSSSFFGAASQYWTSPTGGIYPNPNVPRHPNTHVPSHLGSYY
# In short: (§1)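 Human transcription factors carrying a GST fusion were produced in yeast, bound to glutathione beads, tagged with DNA barcodes and pooled together with a tag-only sample. Each pool was held with 200 nmole of a random double-stranded 16-mer DNA library in Tris/NaCl/DTT/glycerol buffer for 30 min at room temperature, then washed, crosslinked in 0.1% formaldehyde, proximity-ligated with BsaI/T4 ligase (1 h, 37 °C), PCR-amplified and sequenced on an Illumina NextSeq500. Binding signal is the read frequency of each hexamer for a given factor divided by its frequency in the tag-only sample.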
# ELK1 = biological target: T2, ELK1 (Homo sapiens, UniProt P19419 1-428); conditions: protein: recombinant; tags: N-terminal GST; dsDNA, one strand shown
# T2 sequence: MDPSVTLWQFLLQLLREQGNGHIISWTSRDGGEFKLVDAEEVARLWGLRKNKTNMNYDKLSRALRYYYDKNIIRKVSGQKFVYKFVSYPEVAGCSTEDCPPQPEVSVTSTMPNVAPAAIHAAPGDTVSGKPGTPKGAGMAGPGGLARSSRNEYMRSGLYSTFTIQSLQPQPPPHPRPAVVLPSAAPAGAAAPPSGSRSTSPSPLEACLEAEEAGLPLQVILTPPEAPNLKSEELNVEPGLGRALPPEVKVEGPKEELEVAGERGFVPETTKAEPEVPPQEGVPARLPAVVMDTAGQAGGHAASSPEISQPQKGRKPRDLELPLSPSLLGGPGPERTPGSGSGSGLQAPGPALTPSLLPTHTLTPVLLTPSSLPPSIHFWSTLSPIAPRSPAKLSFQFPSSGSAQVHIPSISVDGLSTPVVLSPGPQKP
# In short: as §1
# GABPA = biological target: T3, GABPA (Homo sapiens, UniProt Q06546 1-454); conditions: protein: recombinant; tags: N-terminal GST; dsDNA, one strand shown
# T3 sequence: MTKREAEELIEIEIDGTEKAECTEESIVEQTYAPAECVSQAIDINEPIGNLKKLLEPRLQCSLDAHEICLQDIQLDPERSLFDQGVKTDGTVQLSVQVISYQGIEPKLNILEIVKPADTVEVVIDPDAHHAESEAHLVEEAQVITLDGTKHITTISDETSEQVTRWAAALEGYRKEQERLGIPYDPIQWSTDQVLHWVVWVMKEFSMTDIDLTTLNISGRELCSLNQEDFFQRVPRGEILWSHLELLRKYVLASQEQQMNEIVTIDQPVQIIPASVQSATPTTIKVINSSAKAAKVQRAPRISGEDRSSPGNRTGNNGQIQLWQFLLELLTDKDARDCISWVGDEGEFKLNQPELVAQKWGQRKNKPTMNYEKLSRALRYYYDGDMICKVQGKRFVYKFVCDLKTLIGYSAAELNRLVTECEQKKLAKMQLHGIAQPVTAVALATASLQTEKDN
# In short: as §1
# ERG = biological target: T4, ERG (Homo sapiens, UniProt P11308 1-479); conditions: protein: recombinant; tags: N-terminal GST; dsDNA, one strand shown
# T4 sequence: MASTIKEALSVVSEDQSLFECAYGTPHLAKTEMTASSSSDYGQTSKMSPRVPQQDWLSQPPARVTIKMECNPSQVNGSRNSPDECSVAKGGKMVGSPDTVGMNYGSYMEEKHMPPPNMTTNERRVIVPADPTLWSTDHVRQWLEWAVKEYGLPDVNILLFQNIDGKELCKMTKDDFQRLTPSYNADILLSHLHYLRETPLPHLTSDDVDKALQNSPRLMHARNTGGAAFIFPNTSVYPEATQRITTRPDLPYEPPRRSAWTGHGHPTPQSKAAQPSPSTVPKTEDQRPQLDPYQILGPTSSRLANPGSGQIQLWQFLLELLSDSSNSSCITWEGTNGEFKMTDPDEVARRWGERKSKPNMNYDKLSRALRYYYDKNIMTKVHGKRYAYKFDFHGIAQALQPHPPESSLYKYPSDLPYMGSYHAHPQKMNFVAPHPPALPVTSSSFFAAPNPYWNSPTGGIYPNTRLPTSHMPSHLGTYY
# In short: as §1
# ELF1 = ELF1 (Homo sapiens, UniProt P32519 1-619); conditions: protein: recombinant; tags: N-terminal GST; dsDNA, one strand shown
# Sequence of ELF1 (P32519 whole entry): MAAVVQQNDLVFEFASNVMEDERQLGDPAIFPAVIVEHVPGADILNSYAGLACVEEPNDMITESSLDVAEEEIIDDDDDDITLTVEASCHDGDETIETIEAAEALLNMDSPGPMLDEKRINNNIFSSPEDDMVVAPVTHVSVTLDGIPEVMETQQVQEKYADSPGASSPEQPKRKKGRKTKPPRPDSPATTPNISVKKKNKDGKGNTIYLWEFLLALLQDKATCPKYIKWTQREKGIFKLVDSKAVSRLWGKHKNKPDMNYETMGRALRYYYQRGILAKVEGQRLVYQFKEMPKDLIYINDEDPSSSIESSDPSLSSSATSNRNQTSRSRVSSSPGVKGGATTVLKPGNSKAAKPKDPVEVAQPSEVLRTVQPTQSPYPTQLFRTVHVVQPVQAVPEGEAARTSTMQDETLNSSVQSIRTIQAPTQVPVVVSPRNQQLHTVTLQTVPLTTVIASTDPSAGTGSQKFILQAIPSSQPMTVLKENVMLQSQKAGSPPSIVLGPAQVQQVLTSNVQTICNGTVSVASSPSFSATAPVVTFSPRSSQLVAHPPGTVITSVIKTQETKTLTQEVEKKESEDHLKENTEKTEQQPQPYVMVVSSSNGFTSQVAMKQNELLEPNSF
# In short: as §1
# EHF = biological target: T5, EHF (Homo sapiens, UniProt Q9NZC4 1-300); conditions: protein: recombinant; tags: N-terminal GST; dsDNA, one strand shown
# T5 sequence: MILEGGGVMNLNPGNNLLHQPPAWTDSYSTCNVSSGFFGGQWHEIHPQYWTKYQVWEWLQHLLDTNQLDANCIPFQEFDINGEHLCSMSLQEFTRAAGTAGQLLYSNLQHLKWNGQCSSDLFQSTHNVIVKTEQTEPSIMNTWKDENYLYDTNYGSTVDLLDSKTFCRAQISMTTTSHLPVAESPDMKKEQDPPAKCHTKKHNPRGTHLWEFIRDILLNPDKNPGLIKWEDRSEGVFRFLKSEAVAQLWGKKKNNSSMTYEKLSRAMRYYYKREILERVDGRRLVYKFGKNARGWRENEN
# In short: as §1
# SPI1 = SPI1 (Homo sapiens, UniProt P17947 1-270); conditions: protein: recombinant; tags: N-terminal GST; dsDNA, one strand shown
# In short: as §1
# SPIB = SPIB (Homo sapiens, UniProt Q01892 1-262); conditions: protein: recombinant; tags: N-terminal GST; dsDNA, one strand shown
# Sequence of SPIB (Q01892 whole entry): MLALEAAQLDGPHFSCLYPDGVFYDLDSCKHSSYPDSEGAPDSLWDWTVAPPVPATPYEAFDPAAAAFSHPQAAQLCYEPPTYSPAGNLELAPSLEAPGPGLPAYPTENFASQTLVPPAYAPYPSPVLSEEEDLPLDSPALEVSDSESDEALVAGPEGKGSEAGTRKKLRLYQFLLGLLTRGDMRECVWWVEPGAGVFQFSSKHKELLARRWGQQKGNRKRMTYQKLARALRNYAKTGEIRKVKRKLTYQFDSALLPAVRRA
# In short: as §1
# ELK3 = biological target: T6, ELK3 (Homo sapiens, UniProt P41970 1-407); conditions: protein: recombinant; tags: N-terminal GST; dsDNA, one strand shown
# T6 sequence: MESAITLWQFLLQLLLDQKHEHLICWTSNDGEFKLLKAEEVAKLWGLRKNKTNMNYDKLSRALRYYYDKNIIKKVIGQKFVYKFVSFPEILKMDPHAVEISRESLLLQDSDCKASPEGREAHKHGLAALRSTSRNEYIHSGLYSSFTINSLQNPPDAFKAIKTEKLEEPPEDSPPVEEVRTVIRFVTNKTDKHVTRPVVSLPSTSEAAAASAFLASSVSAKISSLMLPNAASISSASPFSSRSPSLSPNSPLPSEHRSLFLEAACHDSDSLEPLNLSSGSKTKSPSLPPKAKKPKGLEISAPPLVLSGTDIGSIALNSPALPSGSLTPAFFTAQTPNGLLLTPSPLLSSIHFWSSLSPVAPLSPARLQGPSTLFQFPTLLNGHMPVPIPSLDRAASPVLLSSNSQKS
# In short: as §1
# FEV = biological target: T7, FEV (Homo sapiens, UniProt Q99581 1-238); conditions: protein: recombinant; tags: N-terminal GST; dsDNA, one strand shown
# T7 sequence: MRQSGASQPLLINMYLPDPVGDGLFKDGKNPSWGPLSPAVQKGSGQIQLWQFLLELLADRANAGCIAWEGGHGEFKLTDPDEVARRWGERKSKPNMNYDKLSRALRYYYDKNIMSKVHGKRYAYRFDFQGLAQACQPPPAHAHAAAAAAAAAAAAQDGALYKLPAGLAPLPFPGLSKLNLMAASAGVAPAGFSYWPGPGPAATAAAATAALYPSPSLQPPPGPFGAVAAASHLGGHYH
# In short: as §1
# ETV5 = ETV5 (Homo sapiens, UniProt P41161 1-510); conditions: protein: recombinant; tags: N-terminal GST; dsDNA, one strand shown
# Sequence of ETV5 (P41161 whole entry): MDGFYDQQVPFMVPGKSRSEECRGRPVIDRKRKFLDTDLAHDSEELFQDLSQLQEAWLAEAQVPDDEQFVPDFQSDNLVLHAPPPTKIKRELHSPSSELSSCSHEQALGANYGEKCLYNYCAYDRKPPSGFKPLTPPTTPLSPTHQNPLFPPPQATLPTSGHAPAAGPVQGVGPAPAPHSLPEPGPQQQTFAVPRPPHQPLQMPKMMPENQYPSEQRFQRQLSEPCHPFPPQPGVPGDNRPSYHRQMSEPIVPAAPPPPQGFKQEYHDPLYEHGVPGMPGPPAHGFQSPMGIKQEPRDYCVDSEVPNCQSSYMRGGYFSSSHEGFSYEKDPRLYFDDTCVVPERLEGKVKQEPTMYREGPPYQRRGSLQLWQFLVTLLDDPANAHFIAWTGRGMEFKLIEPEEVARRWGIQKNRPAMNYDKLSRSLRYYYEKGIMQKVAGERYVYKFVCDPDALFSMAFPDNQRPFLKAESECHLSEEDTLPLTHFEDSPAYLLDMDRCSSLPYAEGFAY
# In short: as §1
# HSF1 = HSF1 (Homo sapiens, UniProt Q00613 1-529); conditions: protein: recombinant; tags: N-terminal GST; chain copies: 3; dsDNA, one strand shown
# Sequence of HSF1 (Q00613 whole entry): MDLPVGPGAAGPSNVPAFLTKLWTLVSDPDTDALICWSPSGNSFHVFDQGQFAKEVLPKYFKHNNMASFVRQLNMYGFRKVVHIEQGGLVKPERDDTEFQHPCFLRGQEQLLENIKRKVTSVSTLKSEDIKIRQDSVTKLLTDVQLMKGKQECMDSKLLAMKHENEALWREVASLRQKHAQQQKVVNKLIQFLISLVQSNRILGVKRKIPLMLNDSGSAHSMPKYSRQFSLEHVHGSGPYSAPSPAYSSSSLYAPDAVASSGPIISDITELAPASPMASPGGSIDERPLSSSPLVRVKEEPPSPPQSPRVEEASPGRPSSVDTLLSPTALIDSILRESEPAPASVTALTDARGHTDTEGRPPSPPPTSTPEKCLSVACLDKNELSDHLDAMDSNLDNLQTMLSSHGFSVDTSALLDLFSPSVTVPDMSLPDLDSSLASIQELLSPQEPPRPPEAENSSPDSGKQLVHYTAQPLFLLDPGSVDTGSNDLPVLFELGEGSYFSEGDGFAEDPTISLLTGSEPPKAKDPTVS
# In short: as §1
# SPIC = biological target: T8, SPIC (Homo sapiens, UniProt Q8N5J4 1-248); conditions: protein: recombinant; tags: N-terminal GST; dsDNA, one strand shown
# T8 sequence: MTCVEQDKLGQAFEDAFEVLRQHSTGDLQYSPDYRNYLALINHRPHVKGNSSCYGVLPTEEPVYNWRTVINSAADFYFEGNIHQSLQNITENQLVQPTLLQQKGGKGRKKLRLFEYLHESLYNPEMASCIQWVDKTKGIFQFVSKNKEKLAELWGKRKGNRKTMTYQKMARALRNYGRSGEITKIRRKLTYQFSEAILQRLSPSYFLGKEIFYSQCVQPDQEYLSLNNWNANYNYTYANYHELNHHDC
# In short: as §1
# ELF4 = ELF4 (Homo sapiens, UniProt Q99607 1-663); conditions: protein: recombinant; tags: N-terminal GST; dsDNA, one strand shown
# Sequence of ELF4 (Q99607 whole entry): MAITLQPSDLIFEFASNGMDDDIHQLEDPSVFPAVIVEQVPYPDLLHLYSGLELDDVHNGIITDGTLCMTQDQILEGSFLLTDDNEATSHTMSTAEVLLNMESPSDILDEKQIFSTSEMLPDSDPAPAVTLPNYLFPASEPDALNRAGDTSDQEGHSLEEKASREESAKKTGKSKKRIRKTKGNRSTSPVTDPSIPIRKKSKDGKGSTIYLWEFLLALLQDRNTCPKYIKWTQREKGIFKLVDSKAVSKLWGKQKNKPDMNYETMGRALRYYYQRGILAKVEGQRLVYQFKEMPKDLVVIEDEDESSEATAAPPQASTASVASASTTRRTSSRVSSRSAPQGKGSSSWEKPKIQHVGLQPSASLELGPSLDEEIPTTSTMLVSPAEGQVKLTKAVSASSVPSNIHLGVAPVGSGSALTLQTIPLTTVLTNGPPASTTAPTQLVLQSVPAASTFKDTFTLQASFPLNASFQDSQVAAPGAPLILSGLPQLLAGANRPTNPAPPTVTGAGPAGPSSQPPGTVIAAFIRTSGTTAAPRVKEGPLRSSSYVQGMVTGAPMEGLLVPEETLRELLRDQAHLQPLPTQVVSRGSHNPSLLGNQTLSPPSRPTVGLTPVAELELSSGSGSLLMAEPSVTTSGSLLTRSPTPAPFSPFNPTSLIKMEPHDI
# In short: as §1
# ELK4 = biological target: T9, ELK4 (Homo sapiens, UniProt P28324-2 1-405); conditions: protein: recombinant; tags: N-terminal GST; dsDNA, one strand shown
# T9 sequence: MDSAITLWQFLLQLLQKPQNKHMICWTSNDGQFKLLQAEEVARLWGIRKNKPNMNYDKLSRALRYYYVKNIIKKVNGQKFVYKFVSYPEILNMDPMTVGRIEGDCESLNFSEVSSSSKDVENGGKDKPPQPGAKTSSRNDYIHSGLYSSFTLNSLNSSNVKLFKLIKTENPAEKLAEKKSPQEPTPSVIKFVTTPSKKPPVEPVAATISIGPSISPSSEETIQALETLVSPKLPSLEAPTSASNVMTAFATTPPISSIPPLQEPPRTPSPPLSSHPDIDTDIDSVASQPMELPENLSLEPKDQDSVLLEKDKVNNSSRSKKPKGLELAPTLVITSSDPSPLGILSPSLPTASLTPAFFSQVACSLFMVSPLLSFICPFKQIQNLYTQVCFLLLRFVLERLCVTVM
# In short: as §1
# ETV2 = biological target: T10, ETV2 (Homo sapiens, UniProt O00321 1-342); conditions: protein: recombinant; tags: N-terminal GST; dsDNA, one strand shown
# T10 sequence: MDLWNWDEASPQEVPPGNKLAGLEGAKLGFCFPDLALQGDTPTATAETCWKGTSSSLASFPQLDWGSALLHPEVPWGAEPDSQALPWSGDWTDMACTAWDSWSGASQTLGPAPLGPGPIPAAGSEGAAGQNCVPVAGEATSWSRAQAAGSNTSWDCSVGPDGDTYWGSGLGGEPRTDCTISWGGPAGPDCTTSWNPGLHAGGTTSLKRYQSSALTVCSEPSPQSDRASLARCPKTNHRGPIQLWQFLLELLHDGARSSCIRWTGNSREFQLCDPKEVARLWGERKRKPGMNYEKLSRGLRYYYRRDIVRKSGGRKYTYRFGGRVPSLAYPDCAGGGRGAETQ
# In short: as §1
# ELF3 = biological target: T11, ELF3 (Homo sapiens, UniProt P78545 1-371); conditions: protein: recombinant; tags: N-terminal GST; dsDNA, one strand shown
# T11 sequence: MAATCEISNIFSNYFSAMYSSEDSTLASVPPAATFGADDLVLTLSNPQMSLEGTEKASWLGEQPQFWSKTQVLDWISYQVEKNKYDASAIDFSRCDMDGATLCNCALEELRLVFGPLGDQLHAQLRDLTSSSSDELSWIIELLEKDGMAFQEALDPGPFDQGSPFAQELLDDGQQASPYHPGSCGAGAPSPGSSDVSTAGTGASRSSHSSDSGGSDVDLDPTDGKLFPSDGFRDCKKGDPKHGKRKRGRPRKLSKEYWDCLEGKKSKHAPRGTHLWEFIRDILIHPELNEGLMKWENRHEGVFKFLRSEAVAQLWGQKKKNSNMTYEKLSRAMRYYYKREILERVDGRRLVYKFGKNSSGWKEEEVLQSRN
# In short: as §1
# CRX = CRX (Homo sapiens, UniProt O43186 1-299); conditions: protein: recombinant; tags: N-terminal GST; dsDNA, one strand shown
# Sequence of CRX (O43186 whole entry): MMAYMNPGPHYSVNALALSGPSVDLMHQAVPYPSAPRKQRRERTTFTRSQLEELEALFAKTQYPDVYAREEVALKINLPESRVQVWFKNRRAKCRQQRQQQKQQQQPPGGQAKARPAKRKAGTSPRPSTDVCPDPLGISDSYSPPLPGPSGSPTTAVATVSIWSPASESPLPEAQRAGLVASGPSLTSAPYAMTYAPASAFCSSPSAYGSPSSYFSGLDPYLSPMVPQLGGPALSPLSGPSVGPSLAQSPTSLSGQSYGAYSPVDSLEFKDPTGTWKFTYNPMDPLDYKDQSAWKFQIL
# In short: as §1
# ETV1 = ETV1 (Homo sapiens, UniProt P50549 1-477); conditions: protein: recombinant; tags: N-terminal GST; dsDNA, one strand shown
# Sequence of ETV1 (P50549 whole entry): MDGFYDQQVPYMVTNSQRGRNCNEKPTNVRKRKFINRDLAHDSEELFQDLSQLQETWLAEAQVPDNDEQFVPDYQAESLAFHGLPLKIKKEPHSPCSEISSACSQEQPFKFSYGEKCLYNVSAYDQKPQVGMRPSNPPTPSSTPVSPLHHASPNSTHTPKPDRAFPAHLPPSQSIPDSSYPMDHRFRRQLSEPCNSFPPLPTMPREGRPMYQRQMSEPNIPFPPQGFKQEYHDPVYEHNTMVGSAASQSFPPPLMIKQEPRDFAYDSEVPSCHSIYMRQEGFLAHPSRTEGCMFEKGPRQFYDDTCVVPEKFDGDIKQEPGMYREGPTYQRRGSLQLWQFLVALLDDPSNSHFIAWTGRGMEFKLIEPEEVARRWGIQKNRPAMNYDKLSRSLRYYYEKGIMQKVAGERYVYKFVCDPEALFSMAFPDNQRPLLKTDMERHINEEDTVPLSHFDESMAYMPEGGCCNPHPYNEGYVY
# In short: as §1
sequence,measurement,setting,value
TCTGGT,binding signal,FLI1,"1.25 fold enrichment (6-mer frequency, TF over GST control)"
same,binding signal,ELK1,"1.29 fold enrichment (6-mer frequency, TF over GST control)"
same,binding signal,GABPA,"1.32 fold enrichment (6-mer frequency, TF over GST control)"
same,binding signal,ERG,"1.33 fold enrichment (6-mer frequency, TF over GST control)"
same,binding signal,ELF1,"1.22 fold enrichment (6-mer frequency, TF over GST control)"
same,binding signal,EHF,"1.21 fold enrichment (6-mer frequency, TF over GST control)"
same,binding signal,SPI1,"1.31 fold enrichment (6-mer frequency, TF over GST control)"
same,binding signal,SPIB,"1.21 fold enrichment (6-mer frequency, TF over GST control)"
same,binding signal,ELK3,"1.31 fold enrichment (6-mer frequency, TF over GST control)"
same,binding signal,FEV,"1.12 fold enrichment (6-mer frequency, TF over GST control)"
same,binding signal,ETV5,"1.28 fold enrichment (6-mer frequency, TF over GST control)"
same,binding signal,HSF1,"1.8 fold enrichment (6-mer frequency, TF over GST control)"
same,binding signal,SPIC,"1.38 fold enrichment (6-mer frequency, TF over GST control)"
same,binding signal,ELF4,"1.28 fold enrichment (6-mer frequency, TF over GST control)"
same,binding signal,ELK4,"1.17 fold enrichment (6-mer frequency, TF over GST control)"
same,binding signal,ETV2,"1.16 fold enrichment (6-mer frequency, TF over GST control)"
same,binding signal,ELF3,"1.34 fold enrichment (6-mer frequency, TF over GST control)"
same,binding signal,CRX,"1.33 fold enrichment (6-mer frequency, TF over GST control)"
same,binding signal,ETV1,"1.1 fold enrichment (6-mer frequency, TF over GST control)"
